This note sets out measurements from the supplement of paper PMC9950053.

Where a name gives a salt, the structure may show the parent alone.

Common to all, as to settings: 10 µM; exposure time: 3 h pre-incubation + 3 h imaging
The test system of assay [1] is Danio rerio larvae (5 dpf). The assay can be described thus: combined upward orientation toward moving lines (periods 7-14) minus DMSO control (percentage points); higher = more orientation with moving lines than DMSO larvae. In short, it runs like this:
(§1)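 Wild-type 5 dpf zebrafish larvae were exposed to compounds at 10 µM final for 3 h before and 3 h during imaging at 28.5 °C. Larvae were imaged every 6 s and tracked by Z-LaP Tracker. Detections below 0.5 probability and larvae moving under 1% of the time were excluded. Each behavioural measure is the group mean (n = 48) minus the DMSO control mean (n = 844), in percentage points.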

Assay [2] deals with Danio rerio larvae (5 dpf). Description: combined optomotor response (time in upper well half, down vs up moving lines, periods 7-14) minus DMSO control (percentage points); higher = stronger optomotor response than DMSO larvae.
The test system of assay [3] is Danio rerio larvae (5 dpf). Description: startle (activity period 16 minus period 15, 20-s interval sound) minus DMSO control (percentage points); higher = stronger startle response than DMSO larvae. In short, it runs like this:
as §1

Assay [4] deals with Danio rerio larvae (5 dpf). The assay can be described thus: habituation (activity change first vs second 5 min of 1-s interval sound, period 17) minus DMSO control (percentage points); higher = larger habituation measure than DMSO larvae. The method, boiled down: as §1
Assay [5] has as its system Danio rerio larvae (5 dpf). The assay can be described thus: 1-h baseline activity (% time moving, periods 1-6) minus DMSO control (percentage points); higher = more locomotor activity than DMSO larvae. The method, boiled down:
as §1

For assay [6], the system named is Danio rerio larvae (5 dpf). Description: excitability (activity period 17 minus period 16, 1-s interval sound) minus DMSO control (percentage points); higher = more acoustic excitability than DMSO larvae. In short, it runs like this:
as §1

Take `COc1c(C)c2c(c(O)c1C/C=C(\C)CCC(=O)O)C(=O)OC2` [Mycophenolic acid]: the “combined upward orientation toward moving lines” value in assay [1] was -0.977. For the same molecule, in assay [2], the combined optomotor response was 7.6.
On the same counts, the results for `COc1ccccc1OCCNCC(O)COc1cccc2[nH]c3ccccc3c12` (configuration not stated) [Carvedilol] are -11.6 and -1.8.
In the case of `Cc1cn([C@H]2C=C[C@@H](CO)O2)c(=O)[nH]c1=O` [Stavudine], the startle in assay [3] turned out to be 0.235. Also, the combined optomotor response in assay [2] was 7.54.
Consider `CCN(CC)CCNC(=O)c1c(C)[nH]c(/C=C2\C(=O)Nc3ccc(F)cc32)c1C` [Sunitinib malate], for which the “combined upward orientation toward moving lines” value in assay [1] was -5.61. Further, the combined optomotor response in assay [2] turned out to be 2.67.
For `NS(=O)(=O)Cc1noc2ccccc12` [Zonisamide], the startle in assay [3] is 5.14. In addition, the combined optomotor response in assay [2] was 7.
On to `Cc1cc(C2CCCCC2)n(O)c(=O)c1` [Ciclopirox], for which, in assay [1], the “combined upward orientation toward moving lines” value is -27.9. Further, the combined optomotor response in assay [2] is 5.45.
In the same order, the values of `Cn1nnc2c(C(N)=O)ncn2c1=O` [Temozolomide] are -6.36 and 5.41.
On the same counts, the results for `O=C1CCc2cc(OCCCCc3nnnn3C3CCCCC3)ccc2N1` [Cilostazol] are -4.64 and 5.41.
`COc1cc2nc(N3CCN(C(=O)C4COc5ccccc5O4)CC3)nc(N)c2cc1OC` (configuration not stated) [Doxazosin mesylate]: in assay [3], the startle turned out to be 6.47. For the same molecule, the “combined upward orientation toward moving lines” value in assay [1] was -11.6. Further, the combined optomotor response in assay [2] was -3.96.
As to `O=C(NCC1CCCCN1)c1cc(OCC(F)(F)F)ccc1OCC(F)(F)F` (configuration not stated) [Flecainide acetate], in assay [1], the “combined upward orientation toward moving lines” value is -3.7. Moreover, the combined optomotor response in assay [2] is 2.85.
`Cc1nc(-c2ccc(OCC(C)C)c(C#N)c2)sc1C(=O)O` [Febuxostat]: in assay [1], the “combined upward orientation toward moving lines” value was -3.47. The habituation in assay [4] is -3.37. In addition, the combined optomotor response in assay [2] was 1.46.
With `Nc1nc(Cl)nc2c1ncn2[C@@H]1O[C@H](CO)[C@@H](O)[C@@H]1F` [Clofarabine], in assay [1], the “combined upward orientation toward moving lines” value is -4.29. The combined optomotor response in assay [2] amounted to 4.66.
In the same order, the values of `COc1c(C)c2c(c(O)c1C/C=C(\C)CCC(=O)OCCN1CCOCC1)C(=O)OC2` [Mycophenolate mofetil] are 4.45 and 12.9.
In the same order, the values of `CC(=O)NC[C@H]1CN(c2ccc(N3CCOCC3)c(F)c2)C(=O)O1` [Linezolid] are 0.95 and 6.27.
For the molecule `CC#C[C@]1(O)CC[C@H]2[C@@H]3CCC4=CC(=O)CCC4=C3[C@@H](c3ccc(N(C)C)cc3)C[C@@]21C` [Mifepristone], the startle in assay [3] came out at 0.533. In assay [2], the combined optomotor response worked out at 8.07.
Consider `OCCN(CCO)c1nc(N2CCCCC2)c2nc(N(CCO)CCO)nc(N3CCCCC3)c2n1` [Dipyridamole], for which, in assay [1], the “combined upward orientation toward moving lines” value is -2.19. Further, in assay [2], the combined optomotor response was -1.19.
On the same counts, the results for `CC(C)Nc1cccnc1N1CCN(C(=O)c2cc3cc(NS(C)(=O)=O)ccc3[nH]2)CC1` [Delavirdine mesylate] are -7.64 and -0.694.
In the same order, the values of `CC(C)c1nc(N(C)S(C)(=O)=O)nc(-c2ccc(F)cc2)c1/C=C/[C@@H](O)C[C@@H](O)CC(=O)O` [Rosuvastatin calcium] are 4.67 and 6.26.
Consider `CC(C)(C#N)c1cc(Cn2cncn2)cc(C(C)(C)C#N)c1` [Anastrozole], for which the startle in assay [3] is -0.0231. Also, the combined optomotor response in assay [2] was -1.87.
In the same order, the values of `Nc1ccn([C@@H]2O[C@H](CO)[C@@H](O)C2(F)F)c(=O)n1` [Gemcitabine hydrochloride] are 2.17 and 1.86.
On the same counts, the results for `CC(C)N(CCCCOCC(=O)NS(C)(=O)=O)c1cnc(-c2ccccc2)c(-c2ccccc2)n1` [Selexipag] are 1.3 and 4.06.
Regarding `N#Cc1ccc(C(c2ccc(C#N)cc2)n2cncn2)cc1` [Letrozole], the “combined upward orientation toward moving lines” value in assay [1] was -1.71. The habituation in assay [4] stood at 3.66. Moreover, the combined optomotor response in assay [2] was -0.923.
With `COC(=O)C1=C(C)NC(C)=C(C(=O)OC(C)C)C1c1cccc2nonc12` (configuration not stated) [Isradipine], the “combined upward orientation toward moving lines” value in assay [1] was -3.59. Also, the combined optomotor response in assay [2] is -14.7.
For `COc1ccc(-c2ccc3cc(C(=O)O)ccc3c2)cc1C12CC3CC(CC(C3)C1)C2` [Adapalene], the startle in assay [3] is -0.788. Moreover, the combined optomotor response in assay [2] stood at 0.129.
`CN(CCOc1ccc(NS(C)(=O)=O)cc1)CCc1ccc(NS(C)(=O)=O)cc1` [Dofetilide]: the 1-h baseline activity in assay [5] was -0.169. In addition, in assay [3], the startle was determined as 0.253. The excitability in assay [6] was determined as 6.73.
As for `CN(C)CCC[C@@]1(c2ccc(F)cc2)OCc2cc(C#N)ccc21` [Escitalopram oxalate], the “combined upward orientation toward moving lines” value in assay [1] was -1.11. Besides, the combined optomotor response in assay [2] was -0.7.
On to `CN(C)CC/C=C1/c2ccccc2COc2ccc(CC(=O)O)cc21` [Olopatadine hydrochloride], for which the 1-h baseline activity in assay [5] is -0.564. Besides, in assay [3], the startle amounted to 1.07. For the same molecule, the combined optomotor response in assay [2] was 8.84.
For `CC(C)(C)NC(=O)[C@@H]1C[C@@H]2CCCC[C@@H]2CN1C[C@@H](O)[C@H](Cc1ccccc1)NC(=O)[C@H](CC(N)=O)NC(=O)c1ccc2ccccc2n1` [Saquinavir mesylate], the startle in assay [3] turned out to be 0.811. Moreover, the combined optomotor response in assay [2] was -2.96.
Regarding `Nc1ncn([C@H]2C[C@H](O)[C@@H](CO)O2)c(=O)n1` [Decitabine], the startle in assay [3] is -1.27. In assay [6], the excitability was determined as 8.23. In assay [2], the combined optomotor response worked out at 3.77.
As to `Nc1ncn([C@@H]2O[C@H](CO)[C@@H](O)[C@H]2O)c(=O)n1` [5-Azacytidine], the startle in assay [3] was 2.79. Moreover, the excitability in assay [6] is -2.47. In addition, the combined optomotor response in assay [2] came out at 3.71.
For the molecule `CC(C)C(=O)Nc1ccc([N+](=O)[O-])c(C(F)(F)F)c1` [Flutamide], the startle in assay [3] is -5.6. In assay [2], the combined optomotor response was -12.4.
With `CCOC(=O)c1ncn2c1CN(C)C(=O)c1cc(F)ccc1-2` [Flumazenil], in assay [3], the startle was -0.637. For the same molecule, in assay [4], the habituation is -2.62. Further, the combined optomotor response in assay [2] came to 3.13.
